Experimental data taken from PubChem BioAssay AID1543 (National Center for Advancing Translational Sciences (NCATS), 2009).
Results filed as inconclusive are left out. Active and inactive are the calls of the source. The call rests on the fitted dose curve; in most records, active means well fitted activation curve with a large enough effect; inconclusive means small, poorly fitted or top-dose-only effect, or effect the other way; inactive means flat fitted curve, though single readings scatter.

These molecules were tested against Pyruvate kinase PKLR (Homo sapiens) (UniProt P30613) (assay: Secondary assay for Activators of Human Reticulocyte Pyruvate Kinase). Conditions: purified hPK-R, LDH-coupled NADH fluorescence kinetic; series mostly up to 57.5 µM; activation: at the top concentration.
Sequence of Pyruvate kinase PKLR (Homo sapiens) (P30613 whole entry, looked up): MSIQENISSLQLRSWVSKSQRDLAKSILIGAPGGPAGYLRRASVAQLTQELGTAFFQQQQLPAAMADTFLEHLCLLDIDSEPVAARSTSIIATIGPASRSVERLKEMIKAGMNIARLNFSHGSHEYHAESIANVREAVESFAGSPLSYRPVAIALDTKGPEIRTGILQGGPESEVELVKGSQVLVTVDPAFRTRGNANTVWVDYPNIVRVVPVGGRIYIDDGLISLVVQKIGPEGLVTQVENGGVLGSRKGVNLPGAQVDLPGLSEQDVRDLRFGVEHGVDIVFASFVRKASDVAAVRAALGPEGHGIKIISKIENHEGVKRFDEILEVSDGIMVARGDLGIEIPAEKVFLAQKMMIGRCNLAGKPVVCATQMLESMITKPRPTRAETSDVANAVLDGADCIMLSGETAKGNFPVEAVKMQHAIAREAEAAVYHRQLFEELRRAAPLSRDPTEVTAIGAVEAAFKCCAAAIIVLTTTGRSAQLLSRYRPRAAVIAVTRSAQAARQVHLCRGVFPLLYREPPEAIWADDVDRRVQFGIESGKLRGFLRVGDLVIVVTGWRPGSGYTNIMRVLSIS
Text: Confirmatory assay NIH Chemical Genomics Center [NCGC] Wael M. Rabeh, Lyudmila Nedyalkova and Hee-Wan Park [Structural Genomics Consortium, 100 College St. Toronto, Ontario, Canada] NCGC Assay Overview: Human pyruvate kinase reticulocyte (hPK-R) enzyme was supplied as a highly purified (>95% pure) preparation from Structural Genomics Consortium in Toronto (Ontario, Canada) and a secondary assay was used to evaluate compounds. This assay couples the formation of pyruvate from hPK-R using lactate dehydrogenase (LDH) and NADH. The depletion of NADH is followed in a fluorescent-based kinetic assay that follows the formation of pyruvate to lactate, as catalyzed LDH. Pyruvate kinase substrates, PEP and ADP, were present in the assay at 0.1 mM and 4 mM respectively. In this kinetic assay initial rates were determined by following the fluorescence of NADH depletion.
NCGC Assay Protocol Summary: Three uL of substrate mix (final concentration, 50 mM Tris-Cl pH 8.0, 200 mM KCl, 15 mM MgCl2, 0.1 mM PEP, 4.0 mM ADP, and 0.2 mM NADH) was dispensed into black-solid 1536 well plates. 23 nL of compounds were delivered by a pin tool and 1 uL of enzyme mix (final concentrations, 10 nM hPK-R and 1 uM of LDH) was added. Plates were immediately placed in ViewLux (Perkin Elmer) and NADH fluorescence was determined at 30 second exposure intervals for between 3 and 6 minutes. Data were normalized to the uninhibited and EC100 activation using known activators such as fructose-bis-phosphate.

activation, inactive:
O=S(=O)(c1ccc2c(c1)OCCO2)N1CCN(S(=O)(=O)c2c(F)cccc2F)CC1 -2.1%, COc1ccc(S(=O)(=O)N2CCN(S(=O)(=O)c3ccc(OC)cc3)CC2)cc1 -1.17%, Cn1c2cc(C#N)sc2c2cnn(Cc3ccccc3F)c(=O)c21 11.7%, CCCCCn1ncc2c3sc(C)cc3n(C)c2c1=O 1.51%, C[C@H]1CN(S(=O)(=O)c2ccc3c(c2)OCCO3)CCN1S(=O)(=O)c1c(F)cccc1F 6.33%, O=S(=O)(c1ccc2c(c1)OCO2)N1CCN(S(=O)(=O)c2c(F)cccc2F)CC1 9.27%, O=S(=O)(c1ccc2c(c1)OCCO2)N1CCN(S(=O)(=O)c2c(F)ccc(O)c2F)CC1 14.9%, C[C@@H]1CN(S(=O)(=O)c2ccc3c(c2)OCCO3)CCN1S(=O)(=O)c1c(F)cccc1F 20.4%, C[C@H]1CN(S(=O)(=O)c2c(F)cccc2F)CCN1S(=O)(=O)c1ccc2c(c1)OCCO2 11.4%, O=C(c1ccc2c(c1)OCCO2)N1CCN(S(=O)(=O)c2c(F)cccc2F)CC1 14.2%, O=C(c1c(F)cccc1F)N1CCN(S(=O)(=O)c2ccc3c(c2)OCCO3)CC1 12%, O=S(=O)(c1ccc2ccccc2c1)N1CCN(S(=O)(=O)c2c(F)cccc2F)CC1 6.77%, O=S(=O)(c1ccc(Cl)cc1)N1CCN(S(=O)(=O)c2ccc3c(c2)OCCO3)CC1 8.08%, O=S(=O)(c1cccc(F)c1)N1CCN(S(=O)(=O)c2ccc3c(c2)OCCO3)CC1 11%, Cc1cc2c(s1)c1cnn(Cc3c(F)c(F)cc(F)c3F)c(=O)c1n2C 17.4%

Potency, inactive:
O=S(=O)(NC1CCC(NS(=O)(=O)c2c(F)cccc2F)CC1)c1ccc2c(c1)OCCO2 (stereo unspecified), O=S(=O)(c1ccc2c(c1)OCCO2)N1CCN(S(=O)(=O)c2ccc3c(c2)OCCO3)CC1, O=S(=O)(c1c(F)cccc1F)N1CCN(S(=O)(=O)c2c(F)cccc2F)CC1

Potency, active:
COc1ccc(Cn2ncc3c4sc(C)cc4n(C)c3c2=O)cc1 631 nM, CC(=O)c1cc2c(s1)c1cnn(Cc3ccccc3F)c(=O)c1n2C 631 nM, CCc1cc2c(s1)c1cnn(Cc3ccccc3F)c(=O)c1n2C 5620 nM, Cn1c2ccsc2c2cnn(Cc3ccccc3F)c(=O)c21 14100 nM, CC(C)c1cc2c(s1)c1cnn(Cc3ccccc3F)c(=O)c1n2C 4470 nM, Cn1c2cc(S(C)=O)sc2c2cnn(Cc3ccccc3F)c(=O)c21 (stereo unspecified) 1120 nM, Cn1c2cc(C=O)sc2c2cnn(Cc3ccccc3F)c(=O)c21 398 nM, CSc1cc2c(s1)c1cnn(Cc3ccccc3F)c(=O)c1n2C 708 nM
